Experimental data from PubChem BioAssay (NCI).
Where “and” joins values, the source holds several entries; their conditions need not be identical. Equal values may be shown once. About 79,000 compounds went through this panel and 15% of them were active in at least one assay; those are over-represented in the sample as a whole. Some compounds were tested as several samples or in several runs, with calls that do not always agree. Calls of active or inactive are those of the source. No stated cut-off is given here; in the data, active means growth inhibition above about 70%; inactive means the rest.

assay: NCI Yeast Anticancer Drug Screen. Data for the rad50 strain (AID 155);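 further: 0% = growth of vehicle-only cultures of the same strain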; conditions: S. cerevisiae rad50 strain growth inhibition; at 50.0 µM (retest, dose inferred, filed as 5.0); stronger effect = higher value
How it was run: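 Relative growth inhibition (compound vs vehicle) was measured in yeast with a defined repair-gene alteration.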

| Structure (SMILES) | growth inhibition |
| --- | --- |
| COC1=C(OC)C(=O)C(Sc2ccc3ccccc3c2)=CC1=O | 97% (active) |
| COc1nc2c(c(=O)n1C)N=C(c1ccccc1)[C@H](C(CC(=O)c1ccccc1)c1ccccc1)C(c1ccccc1)N2 (stereo not given in full) | 94% (active) |
| Cc1cc(-c2cc(C)c(O)c(C(C)(C)C)c2)cc(C(C)(C)C)c1O | 98% (active) and 74% (active) |
| Nc1cc(N)c(N=Nc2cccc3c(S(=O)(=O)O)cccc23)cc1N=Nc1cc([N+](=O)[O-])ccc1O | 61% (inactive) |
| Nc1ccc(F)cc1S | 91% (active) |
| Brc1ccccc1-c1ncc(-c2ccccc2)o1 | 81% (active) |
| COc1cc(C2SCC(=O)N2c2ccc(-c3ccc(-n4c(-c5ccccc5)nc5ccccc5c4=O)cc3)cc2)ccc1O (stereo not given) | 35% (inactive) |
| Nc1ncnc2c1ncn2C1OC(CO)CC1O (stereo not given) | 90% (active) |
| COc1cc(CSc2ccc(O)cc2)cc(O)c1O | 42% (inactive) |
| CCOC(=O)C1N=[N+](c2ccccc2)C(=O)/C1=C\n1c(=S)[nH]c2ccc([N+](=O)[O-])cc21 (stereo not given) | 94% (active) |
| CNC(=O)OCc1c(COC(=O)NC)c2n(c1C)-c1ccc(OC)cc1CCC2 | 99% (active) |
| O=C(NNc1ccccc1)c1ccc(Cl)c(Cl)c1 | -4% (inactive) |
| C[C@]12CC[C@H](O)CC1=CC[C@@H]1C2CC[C@]2(C)C(=O)NC(=O)CC12 (stereo not given in full) | 69% (inactive) |
| CCCC/C=C/C(C)(C(=O)OCC)C(=O)OCC | 8% (inactive) |
| CCc1c(Cl)c(C)cc(O)c1Cl | 91% (active) |
| O=C(/C=C(/c1ccccc1)N1CCCCC1)c1ccccc1 | 92% (active) |
| CCCC(=O)Oc1ccc(/C=N/NC(N)=S)nc1 | 14% (inactive) |
| CCc1nc2ccc(NCCN(C)C)c3c(=O)c4ccccc4n1c23 | 86% (active) |
| Cc1sc2ccc3ccccc3c2[n+]1C | 77% (active) and -4% (inactive) |
| COc1c(O)c(C=O)c(Br)c(C=O)c1O | 97% (active) |
| Cc1ccc(Cl)cc1NC(=O)OCCN(C)C(=O)Nc1cc(Cl)ccc1C | 95% (active) |
| Cc1nc2ccccc2nc1NNc1ccccc1 | 34% (inactive) |

same assay, conditions: S. cerevisiae rad50 strain growth inhibition; at 50.0 µM; stronger effect = higher value

| Structure (SMILES) | growth inhibition |
| --- | --- |
| CN(C)c1ccc(C2CC(C)(O)Oc3cc4c(cc32)OCO4)cc1 (stereo not given) | 24.6% (inactive) |
| O=P(NC1CCCCC1)(OCc1ccccc1)OCc1ccccc1 | 73.3% (active) |
| COc1oc(C(=O)NC2CCCCC2)c(-c2ccc(Cl)cc2)c1S(=O)(=O)c1ccccc1 | 75.1% (active) |
| C[Si](C)(C)/C=C/CCNC(C#N)c1ccccc1 (stereo not given) | 89.7% (active) |
| CCOc1ccc(NC(=O)C2=C(C)NC(C)=C(C(=O)Nc3ccc(OCC)cc3)C2c2cccc([N+](=O)[O-])c2)cc1 | 26.4% (inactive) |
| CN(C)CCOC1(Cc2ccc(F)cc2)CCC(C(C)(C)C)CC1 (stereo not given) | 38.3% (inactive) and 99.1% (active) |
| CC1(C)CC(=O)C(/C=N/c2nc(-c3ccccc3)cs2)=C(O)C1 | 89.9% (active) |
| CC(=O)Nc1ccc2c(c1)Cc1cc(N=C3C=CC(=O)O3)ccc1-2 | 28.6% (inactive) |
| O=C1C=C(Cl)C(=O)C(c2ccc(Cl)cc2)=C1 | 91.5% (active) |
| CNCCCNc1c2ccccc2nc2cccc([N+](=O)[O-])c12 | 84.8% (active) |
| CCCCCCCCCCCC(O)S(=O)(=O)O (stereo not given) | -3.6% (inactive) |
| CC(C)OC(=O)c1ccc(CCc2cc(O)c(Br)cc2O)cc1 | 86.2% (active) |
| CCc1cc(O)c(Cl)c(C)c1Cl | 29.6% (inactive) |
| C(=Nc1ccc(-c2cc(-c3ccccc3)nc3ccc4ccccc4c23)cc1)c1ccccc1 | 50.2% (inactive) |
| CSc1nc(C)c(CCOC(C)=O)c(N=P(c2ccccc2)(c2ccccc2)c2ccccc2)n1 | 92.2% (active) |
| CS(=O)(=O)SCc1ccc([N+](=O)[O-])cc1 | 97.9% (active) |
| COC1=C(OC)C(=O)C(Sc2ccc3ccccc3c2)=CC1=O | 89.4% (active) |
| COc1nc2c(c(=O)n1C)N=C(c1ccccc1)[C@H](C(CC(=O)c1ccccc1)c1ccccc1)C(c1ccccc1)N2 (stereo not given in full) | 52.4% (inactive) |
| Cc1cc(-c2cc(C)c(O)c(C(C)(C)C)c2)cc(C(C)(C)C)c1O | 70.5% (active) and 77.3% (active) |

| Structure (SMILES) | growth inhibition |
| --- | --- |
| Nc1cc(N)c(N=Nc2cccc3c(S(=O)(=O)O)cccc23)cc1N=Nc1cc([N+](=O)[O-])ccc1O | 38.5% (inactive) |
| Nc1ccc(F)cc1S | 51.1% (inactive) |
| Brc1ccccc1-c1ncc(-c2ccccc2)o1 | 72.2% (active) |
| COc1cc(C2SCC(=O)N2c2ccc(-c3ccc(-n4c(-c5ccccc5)nc5ccccc5c4=O)cc3)cc2)ccc1O (stereo not given) | 58.4% (inactive) |
| Nc1ncnc2c1ncn2C1OC(CO)CC1O (stereo not given) | 87.8% (active) and 6.15% (inactive) and 79.6% (active) |
| COc1cc(CSc2ccc(O)cc2)cc(O)c1O | 60.8% (inactive) |
| CCOC(=O)C1N=[N+](c2ccccc2)C(=O)/C1=C\n1c(=S)[nH]c2ccc([N+](=O)[O-])cc21 (stereo not given) | 5.15% (inactive) |
| CNC(=O)OCc1c(COC(=O)NC)c2n(c1C)-c1ccc(OC)cc1CCC2 | 85.7% (active) |
| O=C(NNc1ccccc1)c1ccc(Cl)c(Cl)c1 | 38.6% (inactive) |
| C[C@]12CC[C@H](O)CC1=CC[C@@H]1C2CC[C@]2(C)C(=O)NC(=O)CC12 (stereo not given in full) | 82.4% (active) |
| CCCC/C=C/C(C)(C(=O)OCC)C(=O)OCC | -6.4% (inactive) |
| CCc1c(Cl)c(C)cc(O)c1Cl | 91.4% (active) |
| O=C(/C=C(/c1ccccc1)N1CCCCC1)c1ccccc1 | 90.3% (active) |
| CCCC(=O)Oc1ccc(/C=N/NC(N)=S)nc1 | 15% (inactive) |
| CCc1nc2ccc(NCCN(C)C)c3c(=O)c4ccccc4n1c23 | 29.1% (inactive) |
| Cc1sc2ccc3ccccc3c2[n+]1C | 82.6% (active) and 95.2% (active) |
| COc1c(O)c(C=O)c(Br)c(C=O)c1O | 98.2% (active) |
| Cc1ccc(Cl)cc1NC(=O)OCCN(C)C(=O)Nc1cc(Cl)ccc1C | 86% (active) |
| Cc1nc2ccccc2nc1NNc1ccccc1 | 81.3% (active) |
